# Assay outcomes: PubChem, National Center for Advancing Translational Sciences (NCATS)
# DT40 TDP1 no CPT: qHTS for Inhibitors of human tyrosyl-DNA phosphodiesterase 1 (TDP1): qHTS in cells in absence of CPT; DT40 Tdp1-/- hTDP1 cells, no CPT, ATP luminescence, 48 h; actives 15% (n = 420,000); Potency, µM (top dose mostly 46.2 µM), for inactives: top-dose activity change, negative = growth inhibition, actives largely listed as inhibitors; AID 686978, 2013; note: % is set by controls: 0 for no effect and ±100 for the full control effect; nearly all actives have a fitted effect of over 55% in size
#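 Luminescent ATP content (CellTiter-Glo) served as the growth readout. Knockout chicken DT40 cells expressing human TDP1 were exposed to compounds without camptothecin for a minimum 48 hr at 37 °C.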
# HepG2 viability: kills HepG2 cells in TGF-b inhibitor counter-screen; HepG2 CAGA-GFP viability, ATP luminescence, 18 h; Potency, µM (highest dose often 46.1 µM), inactives show at the highest dose activity change, negative = cytotoxicity, usual class: cytotoxic; actives 0.76% (n = 410,000)
#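 HepG2 CAGA-GFP cells (1000/well, DMEM with 1% FBS) received compound, then TGF-beta at 500 pg/mL final, and were incubated 18 hours at 37 degrees C. Viability was read by CellTiter-Glo luminescence. Media-only wells were set as complete cell-killing and DMSO as no toxicity.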
# TGFb SMAD3 inh: inhibitors of TGF-b signaling; AID 588855; HepG2 CAGA-GFP TGF-b/SMAD3 reporter, GFP fluorescence, 18 h; TGF-beta stimulated, 500 pg/mL final; actives 1.2% (n = 410,000); Potency, µM (highest dose often 46.1 µM), inactives show at the top dose activity, negative = inhibition, usual class: inhibitors; note: % is set by controls: 0 for no effect and ±100 for the full control effect; nearly all actives have a fitted effect of over 65% in size
#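 Smad-responsive CAGA-GFP expression was quantified in HEPG2 cells exposed to compounds and 500 pg/mL final TGF-beta for 18 h at 37 degrees C; unstimulated wells defined full inhibition.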
# TDP1 cell CPT: DT40-hTDP1 cell growth loss with CPT | chicken DT40 Tdp1-/-;hTDP1 cells + 20 nM CPT, ATP luminescence, 48 h | Potency, µM (titrated, usually from 46.2 µM), for inactives: top-dose activity change, negative = growth inhibition, hits mostly inhibitors | actives 12% (n = 420,000) | AID 686979; note: % is set by controls: 0 for no effect and ±100 for the full control effect; nearly all actives have a fitted effect of over 55% in size
#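 Chicken DT40 Tdp1-/- cells stably complemented with human TDP1 were seeded at 400 cells/well in medium containing 20 nM camptothecin, exposed to pin-transferred compounds, and grown at 37 °C for at least 48 hr. Viability was read as ATP luminescence.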
# HT1080NT lethal: kills 2HG-producing HT-1080-NT fibrosarcoma cells; HT-1080-NT fibrosarcoma viability, CellTiter-Glo ATP luminescence, 48 h; Potency, µM (titrated, usually from 46.1 µM), for inactives: top-dose activity, negative = less viability, most hits filed as cytotoxic; actives 1.6% (n = 360,000);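 note: NT is the 2HG producing partner of a matched IDH1 knockdown line; 0% = DMSO-treated cells and -100% = media-only wells without cells; nearly all actives have a fitted effect of over 55% in size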
#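 Compounds were tested in concentration-response format on HT-1080-NT cells for 48 hours at 37 degrees C. Cell viability came from CellTiter-Glo luminescence; curves were classified by r2, response magnitude and activity.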
# HT1080 IDH1KD tx: toxicity to HT-1080 IDH1 knockdown cells (counter line). actives 2% (n = 360,000). HT-1080 IDH1 knockdown viability, ATP luminescence, 48 h. Potency, µM (doses to about 46.1 µM), for inactives: top-dose activity, negative = toxicity, hits mostly cytotoxic. AID 686971;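 note: 0% = DMSO wells and -100% = cell-free medium wells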
#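 Luminescent ATP read-out (CellTiter-Glo, 10 min at room temperature) after 48 h compound exposure at 37 °C gave viability of IDH1-knockdown HT-1080 cells. Activity was normalised to DMSO and cell-free wells, then fitted as concentration-response curves.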
# The depositor's hits bear a star; ? = inconclusive; . = no result shown. The list is not random: actives were taken first. Their share in the collection is about 17%. Calls come from the whole dose curve; as a rule, active = well fitted curve in the direction sought with a large enough effect; inconclusive = small, poorly fitted or top-dose-only effect, or another doubt; inactive = no such curve, though single readings can be large; an effect the other way counts as inactive or inconclusive. Potency is the fitted concentration of half-maximal effect.
SMILES,DT40 TDP1 no CPT,HepG2 viability,TGFb SMAD3 inh,TDP1 cell CPT,HT1080NT lethal,HT1080 IDH1KD tx
NC(=O)C1(N2CCCCC2)CCN(Cc2ccccc2Cl)CC1,-10%,-15%,-13%,?,?,-26%
CCOC(=O)C1=CC[C@@H](c2ccccc2)N(S(=O)(=O)c2ccc(C)cc2)[C@H]1c1ccccc1C,9.2µM*,-27%,-22%,13µM*,-1%,-2%
Cc1ccc(S(=O)(=O)N2CCOCC2)cc1NC(=O)Cn1nc(C)c([N+](=O)[O-])c1C,-3%,-18%,3%,-6%,8%,0%
COc1cccc(-c2cc(C(F)(F)F)nc(-n3cc(C)cn3)n2)c1,16µM*,-13%,-22%,15µM*,19%,6%
O=C(Cc1ccccc1[N+](=O)[O-])NCc1ccco1,1%,11%,26%,6%,2%,-4%
NC(=O)c1ccc(-c2nc(-c3ccc4c(c3)OCO4)c(-c3ccccn3)[nH]2)cc1,19µM*,.,.,21µM*,.,.
COc1ccc(CCNC(=O)C2CCCN(Cc3nc(-c4ccccc4C)oc3C)C2)cc1OC (configuration not stated),23µM*,-29%,-23%,23µM*,-5%,-14%
CCCNC(=O)c1ccc(N2CCC3(CC2)CC(c2cccc(Br)c2)=NO3)c(NC(=O)c2ccccc2)c1,23µM*,-10%,-3%,?,-6%,-11%
Cc1cc([N+](=O)[O-])ccc1NC(=O)C[n+]1ccc(N(C)C)cc1,?,-13%,-11%,-7%,17%,-23%
COc1ccc(-c2noc(CC(=O)N(C)c3cccc(C)c3)n2)cc1,?,-1%,6%,?,.,.
O=C(NCc1nc2ccccc2[nH]1)C1=C[C@@H](c2ccc(C(F)(F)F)cc2)C[C@@H](OCc2ccc(CO)cc2)O1,18µM*,-28%,?,?,?,?
CC1(C)CC2/C(CO)=C/C=C/[C@](C)(O)CC[C@]21O (some centres not stated),-5%,.,.,10%,.,.
O=[N+]([O-])c1ccc(N2CCc3ccccc3C2)cc1,18µM*,-19%,19%,?,2%,2%
COc1cc(CN2CCCC(n3cc(C(=O)N4CCCCC4)nn3)C2)cc(OC)c1 (configuration not stated),23µM*,.,.,?,.,.
COc1ccc(S(=O)(=O)N2Cc3ccccc3CC2C(=O)Nc2cc(Cl)ccc2Cl)cc1 (configuration not stated),?,-21%,0%,?,.,.
Cc1cc(C(O)c2ncc(-c3ccc(Cl)cc3)[nH]2)ccc1F (configuration not stated),?,-27%,-10%,18µM*,?,?
Cc1onc(-c2ccccc2Cl)c1C(=O)NC(=S)Nc1ccc(C(C)(C)C)cc1,?,-44%,?,?,?,-4%
CCOC(=O)C1CCCN(C(=O)/C=C/c2ccccc2[N+](=O)[O-])C1 (configuration not stated),-6%,0%,6%,-5%,-3%,-5%
CCN(C[C@H]1N[C@@](Cc2ccccc2)(C(=O)OC)[C@H]2C(=O)N(Cc3ccccc3)C(=O)[C@@H]12)S(=O)(=O)c1ccc(C(F)(F)F)cc1,?,-5%,-25%,?,7%,0%
O=C(CNC(=O)Cc1ccccc1)NCC(=O)OCC(=O)c1cccc2ccccc12,18µM*,-4%,3%,?,5%,12%
CCCN1C(=O)c2cc(C(=O)Nc3cccc(C(C)=O)c3)ccc2C1Nc1cccc(C(C)=O)c1 (configuration not stated),15µM*,-29%,-7%,8.2µM*,?,-1%
O=C(O)c1ccc(Cl)c(S(=O)(=O)NCc2cccnc2)c1,?,-1%,-2%,-9%,4%,18%
Cc1cc(C)cc(N2C(=O)CC(Sc3nnnn3-c3ccccc3)C2=O)c1 (configuration not stated),5.2µM*,-95%,-10%,2.6µM*,7.1µM*,2.5µM*
C/C(=N\NC(=O)c1[nH]c2c([N+](=O)[O-])cc(C)cc2c1-c1ccccc1)c1cccnc1,15µM*,5%,?,26µM*,-8%,0%
COc1cc([N+](=O)[O-])ccc1NC(=O)CN(C)C,-16%,-1%,-3%,3%,0%,15%
SMILES,DT40 TDP1 no CPT,HepG2 viability,TGFb SMAD3 inh,TDP1 cell CPT,HT1080NT lethal,HT1080 IDH1KD tx
O=C(Nc1ccc(S(=O)(=O)Nc2ccc(Cl)cc2)cc1)C1CCCO1 (configuration not stated),13µM*,-6%,-3%,16µM*,-21%,?
CC(C)CC(=O)N1CCN(S(=O)(=O)c2ccc(C3CCCCC3)cc2)CC1,12µM*,-27%,-18%,21µM*,3%,-4%
COc1ccc(NS(=O)(=O)c2ccc(Cl)c(NC(=O)c3cccnc3Cl)c2)cc1,16µM*,-54%,?,?,-17%,-6%
COc1cc(S(=O)(=O)N(Cc2ccc(C)cc2)C2CCCCC2)ccc1-n1cnnn1,23µM*,5%,-13%,?,3%,-4%
Cc1ccc(C)c(NC(=O)NCc2ccccn2)c1,9%,0%,5%,-1%,15%,13%
Cc1cc(C)nc(SC2=CS(=O)(=O)c3ccccc32)n1,18µM*,-37%,3%,?,23µM*,?
CC(=O)c1ccc(N2CCN(S(=O)(=O)c3ccc(-c4coc(C)n4)cc3)CC2)cc1,-22%,-47%,?,-22%,.,.
Cc1cc(C(O)c2ncc(-c3ccc(Oc4ccccc4)cc3)[nH]2)ccc1F (configuration not stated),?,-102%,?,18µM*,18µM*,10µM*
Cc1cc(C)c(NC(=O)c2sc3nc(C)cc(C)c3c2NC(=O)c2ccccc2)c(C)c1,?,-11%,0%,?,.,.
CC1(C)CC(=O)C2=C(C1)OC(N)=C(C#N)C21C(=O)N(CN2CCOCC2)c2ccccc21 (configuration not stated),-7%,10%,8%,-23%,0%,0%
CCOC(=O)c1c(CCl)nc2ccccc2c1C,?,-9%,0%,?,-3%,-1%
